High-throughput results deposited in PubChem by National Center for Advancing Translational Sciences (NCATS).
A selection: hits, their analogues and other compounds. The true share with any hit is near 11%.
BAZ2B inh = inhibitors of human BAZ2B bromodomain; AlphaScreen BAZ2B-H3K14Ac peptide displacement; Potency, µM (series often up to 114 µM), usual class: inhibitors; 360,000 tested, 4.4% active; also: nearly all actives have a fitted effect of over 60% in size
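AlphaScreen displacement of biotin-H3(5-23)K14Ac peptide (50 nM final) from BAZ2B (50 nM final) in PBS pH 7.4, 0.01% Tween-20; complex preformed 30 min RT, then compounds (top 110 uM) 30 min RT, beads 20 min dark.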
JMJD2A Tudor = blocks the human JMJD2A Tudor domain. O75164. AID 504339. Potency, µM (doses to about 114 µM), usual class: inhibitors. AlphaScreen JMJD2A-Tudor / H3K4me3 peptide binding. 390,000 tested, 4.4% active; also: nearly all actives have a fitted effect of over 50% in size
L3MBTL1 block = blocks human L3MBTL1. Q9Y468. AlphaScreen L3MBTL1–H3K9me1 peptide binding. Potency, µM (highest dose often 57.1 µM), most hits filed as inhibitors. 230,000 tested, 0.66% active; also: nearly all actives have a fitted effect of over 60% in size
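AlphaScreen proximity signal between nickel-chelate acceptor and streptavidin donor beads (final 10 ug/mL) reports binding of 50 nM L3MBTL1 to 75 nM biotin-H3 K9me1 peptide; complex incubated with compounds 30 min at room temperature; cefsulodin titration as control.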
HP1b chromo inh = blocks HP1-beta chromodomain binding to methylated histone tails; Potency, µM (titrated, usually from 114 µM), usual class: inhibitors; AlphaScreen HP1-beta / biotin-H3K9me3 peptide binding; 390,000 tested, 0.56% active; P83916; AID 540317; also: nearly all actives have a fitted effect of over 70% in size
Target sequence (P83916 whole entry, looked up): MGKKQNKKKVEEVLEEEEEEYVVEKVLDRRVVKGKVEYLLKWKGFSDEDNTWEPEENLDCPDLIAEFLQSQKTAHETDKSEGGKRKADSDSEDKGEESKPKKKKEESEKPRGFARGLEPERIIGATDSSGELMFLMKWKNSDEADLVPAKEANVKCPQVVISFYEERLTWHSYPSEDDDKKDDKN
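Compound inhibition of the preformed complex between 50 nM HP1-beta and 50 nM biotinylated H3K9me3 peptide was read by AlphaScreen. Buffer was PBS pH 7.4 with 0.01% Tween-20. Incubations ran 30 min at room temperature, with 10 ug/mL donor/acceptor beads.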
G9a inh = inhibitors of human histone lysine methyltransferase G9a; G9a H3K9 monomethylation, AlphaScreen, 2 h; Potency, µM (doses to about 102 µM), most hits filed as inhibitors; 350,000 tested, 8.8% active; AID 504332; also: nearly all actives have a fitted effect of over 75% in size
Target sequence (Q96KQ7 913-1193 limits assumed): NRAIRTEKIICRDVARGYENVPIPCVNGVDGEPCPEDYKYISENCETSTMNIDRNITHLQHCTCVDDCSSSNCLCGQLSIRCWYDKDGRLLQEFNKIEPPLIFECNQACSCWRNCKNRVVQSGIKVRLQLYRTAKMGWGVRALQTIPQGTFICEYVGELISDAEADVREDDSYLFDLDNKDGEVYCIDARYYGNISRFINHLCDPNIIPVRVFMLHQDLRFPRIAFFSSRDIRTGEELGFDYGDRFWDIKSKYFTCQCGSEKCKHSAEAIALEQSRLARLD
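G9a (20 nM) was preincubated 15 min with compound, then reacted 2 h at room temperature with 500 nM biotin-H3K9 peptide and 20 µM SAM. Monomethyl-H3K9 detected by AlphaScreen using anti-H3K9me1 antibody.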
Of the large screens only hits and unclear results are named; the others gave an inactive call. Calls follow the shape of the dose curve; as a rule, active = well fitted inhibition curve with a large enough effect; inconclusive = small, poorly fitted or top-dose-only effect; inactive = no such curve, though single readings can be large or run the other way.

Cc1cc(C)nc(N/N=C/c2ccc(N3CCOCC3)cc2)n1	none
Cc1ccc(CNc2ccc3c(c2)ncn3C(C)(C)C)cc1	BAZ2B inh 35µM, G9a inh 7.1µM (no result: L3MBTL1 block)
CC1(C)NC(=O)N(CC(=O)N2CCN(S(=O)(=O)c3ccccc3C(F)(F)F)CC2)C1=O	none
COc1ccc(-c2noc(CSc3nnc(Cc4ccccc4)n3-c3cccc(C)c3)n2)cc1	none (no result: L3MBTL1 block)
COc1cccc(C(=O)N2CC(=O)Nc3ccc(C)cc3C2c2ccc(F)cc2)c1OC (stereo not given)	G9a inh inconclusive (no result: L3MBTL1 block)
CCOC(=O)Cc1csc(SCn2nnc3ccccc3c2=O)n1	G9a inh 45µM
Cc1nn(C)c(C)c1S(=O)(=O)N(CC(=O)NCCc1ccc(Cl)cc1)c1ccc(C(C)C)cc1	none (no result: L3MBTL1 block)
CCOC(=O)c1[nH]c(C)c(/C(O)=C2\C(=O)C(=O)N(CCN(C)C)C2c2ccncc2)c1C (stereo not given)	none (no result: L3MBTL1 block)
CC(=O)N1CCCc2cc(S(=O)(=O)NC(C(=O)NC3CCCCC3)C(C)C)ccc21 (stereo not given)	G9a inh 35µM
CC1CCCN(CCOc2ccc(Br)cc2)C1 (stereo not given)	BAZ2B inh inconclusive, JMJD2A Tudor 20µM, G9a inh 10µM
COc1cc(C(c2sc3nc(C)nn3c2O)N2CCN(c3ccccc3)CC2)cc(OC)c1OC (stereo not given)	none
Cc1ncc(CO)c(/C=N/NC(=S)Nc2ccc(Cl)c(Cl)c2)c1O	BAZ2B inh 22µM, JMJD2A Tudor inconclusive, L3MBTL1 block inconclusive, HP1b chromo inh inconclusive (no result: G9a inh)
CCOC(=O)N1CCC2(CC1)OC(=O)C(C)=C2C(=O)NCc1cccc(F)c1	none (no result: L3MBTL1 block)
Cc1nn(CC(=O)NCc2ccco2)c(=O)c2cc3ccccc3n12	none (no result: L3MBTL1 block)
CCOC(=O)C1C(=O)NC(C(=O)OCC)(C(=O)OCC)C1C(C)CC (stereo not given)	none (no result: BAZ2B inh, L3MBTL1 block, G9a inh)
Cc1ccc(NC(=S)NNC(=O)c2c(Cl)c(C)nn2C)cc1	G9a inh 1.4µM
COc1ccc(C(=O)NCC(c2cccnc2)N2CCc3ccccc3C2)cc1OC (stereo not given)	BAZ2B inh 5µM, JMJD2A Tudor 32µM, G9a inh 4.5µM (no result: L3MBTL1 block)
Cc1ccccc1Nc1c(-c2ccc(Cl)s2)nc2cccc(C)n12	none (no result: L3MBTL1 block)
CN(C)c1ccc(NC(=O)C2C3C=CC(C3)C2C(=O)O)cc1 (stereo not given)	BAZ2B inh 35.5µM, JMJD2A Tudor inconclusive, G9a inh 22.4µM (no result: L3MBTL1 block)
Cc1ccc(S(=O)(=O)c2nnn3c2nc(NCc2ccc(F)cc2)c2sccc23)cc1C	none (no result: L3MBTL1 block)
COc1ccc(S(=O)(=O)N2CCN(c3ccccc3F)CC2)cc1-c1noc(C)n1	BAZ2B inh 56.2µM, G9a inh 0.501µM (no result: L3MBTL1 block)
CCCCCCn1c(SCCCC)nc2c1c(=O)[nH]c(=O)n2C	G9a inh inconclusive
CCn1ccnc1CNC(=O)CC1C(=O)NCCN1Cc1ccccc1F (stereo not given)	none
CCCOC(=O)CCCN1C(=O)/C(=C2\SC(=S)N(CCCC(=O)OCCC)C2=O)SC1=S	BAZ2B inh 3.2µM, JMJD2A Tudor inconclusive, HP1b chromo inh inconclusive, G9a inh 1.1µM
Nc1ccccc1SCc1ccccc1	none (no result: L3MBTL1 block)
CCSc1nc(=S)cc(C)[nH]1	G9a inh 10µM
CCOC(=O)Nc1ccc(S(=O)(=O)Nc2cc(C)on2)cc1	none
O=C(CCn1c(=O)c2cccn2c2cccnc21)N1CCN(c2cccc(C(F)(F)F)c2)CC1	none (no result: L3MBTL1 block)
CCC(C)NC(=O)c1c(N)n(/N=C/c2ccccn2)c2nc3ccccc3nc12 (stereo not given)	G9a inh 50.1µM
COCCNC(=S)N/N=C(\C)c1ccccc1O	BAZ2B inh 10µM
O=C(NCc1ccc(F)cc1)c1ccc2c(c1)nc1n2CCCCC1	none (no result: L3MBTL1 block)
O=C(NCCOC(=O)C1COc2ccccc2O1)C1COc2ccccc2O1 (stereo not given)	G9a inh inconclusive
CCOC(=O)c1ccc2c(c1)n(CC)c(/C=C/N(C)c1ccccc1)[n+]2CC	BAZ2B inh inconclusive, HP1b chromo inh inconclusive
Cc1c(Cl)cnc(NC(=O)COC(=O)c2cccs2)c1Cl	none
CCOC(=O)c1c(C)[nH]c(C)c1C(=O)COC(=O)c1ccc(Cl)nc1	none (no result: BAZ2B inh, G9a inh)
O=C(OCC(=O)N1CCCC1=O)c1nc(Cl)c(Cl)c(Cl)c1Cl	BAZ2B inh 70.8µM, JMJD2A Tudor inconclusive (no result: L3MBTL1 block, G9a inh)
COc1ccc(CCn2c3c(c(=O)[nH]c2=O)C(NC(=O)c2ccc(C(C)(C)C)cc2)(C(F)(F)F)C(=O)N3)cc1OC (stereo not given)	none (no result: L3MBTL1 block)
COCC(C)NCc1ccc(C)cc1C (stereo not given)	JMJD2A Tudor 4.5µM, G9a inh 11µM
NC(=O)C1CCN(C(c2ccccc2F)c2nnnn2Cc2ccco2)CC1 (stereo not given)	BAZ2B inh inconclusive
O=C(NCCOC(=O)C1COc2ccccc2O1)c1cccnc1 (stereo not given)	BAZ2B inh inconclusive, JMJD2A Tudor 40µM, G9a inh 50µM
Cc1nc(CSc2nnc(C)s2)cs1	G9a inh 45µM
Cc1cc(C)c2nc(N(CCN(C)C)C(=O)c3ccc(S(=O)(=O)N(C)CC4CCCO4)cc3)sc2c1 (stereo not given)	BAZ2B inh inconclusive, JMJD2A Tudor inconclusive, G9a inh 79µM (no result: L3MBTL1 block)
O=C(NCCc1c[nH]c2ccccc12)c1ccc2nc[nH]c2c1	BAZ2B inh 50.1µM, L3MBTL1 block inconclusive
S=C(NCC1CCCO1)NC1CCCCC1 (stereo not given)	BAZ2B inh inconclusive, G9a inh 50µM
CCCCNCCCOc1cc(Cl)ccc1Cl	none (no result: L3MBTL1 block)
COc1ccc(OC)c(/C=N/Nc2nc(C)cc(=O)[nH]2)c1	BAZ2B inh 50.1µM, G9a inh 44.7µM (no result: L3MBTL1 block)
CCOC(=O)C1=C(C)N=c2s/c(=C\c3ccncc3)c(=O)n2C1c1ccc2c(c1)OCO2 (stereo not given)	BAZ2B inh inconclusive, JMJD2A Tudor inconclusive
CC(=O)N/C(=C\c1ccc2c(c1)OCO2)C(=O)NC(C(=O)O)c1ccccc1 (stereo not given)	G9a inh 89µM (no result: L3MBTL1 block)
Cc1nnc(SCc2ccc(F)cc2)s1	none
CCC1(c2ccccc2)NC(=O)N(CC(=O)Nc2cccc(S(=O)(=O)N3CCCCC3)c2)C1=O (stereo not given)	G9a inh 45µM
CCN(CC)CCNC(=S)Nc1ccc2nc(N3CCCC3)cc(C)c2c1	G9a inh 44.7µM (no result: BAZ2B inh, L3MBTL1 block)
CC12CC3CC(C)(C1)CC(C(=O)Nc1nn[nH]n1)(C3)C2	BAZ2B inh inconclusive, JMJD2A Tudor 20µM, G9a inh 35.5µM
CC(=O)NC(CC(=O)NCCc1ccccc1)c1ccccc1 (stereo not given)	none (no result: L3MBTL1 block)
Cc1cccc(Cn2c(=O)n(CCc3ccccc3)c(=O)c3c(C)c(C)sc32)c1	none (no result: L3MBTL1 block)
